# From publication PMC6792352, “Limited Chemical Structural Diversity Found to Modulate Thyroid Hormone Receptor in the Tox21 Chemical Library” (Environmental Health Perspectives, 2019)
# Counter-ions that a name gives are not always drawn.
# System: thyroid hormone receptor (endogenous TRα and TRβ)
# Parameters: species or system GH3-TRE-Luc (rat pituitary); GH3-TRE-Luc luciferase reporter, antagonist mode against 1 nM T3, loss of signal, qHTS
# Details: read-out: Average AC50 (uM) GH3-TRE-Antag, antagonist mode, 1 nM T3, no GH3 cytotoxicity hit, Average AC50 (uM) GH3-TRE-Antag, 24 h
row,SMILES,AC50
1,CCCCCCCCCCCCOS(=O)(=O)O [Sodium dodecyl sulfate],> 50 µM
2,Nc1c2c(nc3ccccc13)CCCC2 [Tacrine],41.7 µM
3,CC(C)n1c(/C=C/[C@H](O)C[C@H](O)CC(=O)O)c(-c2ccc(F)cc2)c2ccccc21 [Fluvastatin sodium],39.3 µM
